Results as given in the supplement of paper PMC8728848.
This excerpt belongs to a sample that is enriched for the strongest signals.

Experiments:
Assay in all cases: glycan array binding signal (z-score within array); higher = stronger binding
Details in all cases: glycan notation: IUPAC condensed, linker removed
[1] = target: Fuc(a1-2)Gal
Outline: (§1)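 Glycan array data came from 3228 arrays in the Consortium for Functional Glycomics database, and only arrays with an available protein sequence were kept. Glycan names were put into IUPAC-condensed notation, and columns mapping to the same glycan were averaged. The binding signal is a within-array Z-score, averaged across arrays of one protein sequence run at different concentrations or buffers and across linkers. A negative Z-score can be read as non-binding.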

[2] = target: Fuc(a1-2)Gal(b1-3)GlcNAc(b1-2)Man(a1-3)[Fuc(a1-2)Gal(b1-3)GlcNAc(b1-2)Man(a1-6)]Man(b1-4)GlcNAc(b1-4)GlcNAc
Outline: as §1

[3] = target: Fuc(a1-2)Gal(b1-3)GlcNAc(b1-3)[Gal(b1-4)GlcNAc(b1-6)]Gal(b1-4)Glc
Outline: as §1

[4] = target: Fuc(a1-2)Gal(b1-3)[Fuc(a1-4)]GlcNAc(b1-2)Man(a1-3)[Fuc(a1-2)Gal(b1-3)[Fuc(a1-4)]GlcNAc(b1-2)Man(a1-6)]Man(b1-4)GlcNAc(b1-4)[Fuc(a1-6)]GlcNAc(b1-4)[Fuc(a1-6)]GlcNAc
Outline: as §1

[5] = target: Fuc(a1-2)Gal(b1-4)GlcNAc(b1-2)[Fuc(a1-2)Gal(b1-4)GlcNAc(b1-4)]Man(a1-3)[Fuc(a1-2)Gal(b1-4)GlcNAc(b1-2)Man(a1-6)]Man(b1-4)GlcNAc(b1-4)GlcNAc
Outline: as §1

[6] = target: Fuc(a1-2)Gal(b1-4)GlcNAc(b1-6)GalNAc
Outline: as §1

[7] = target: Fuc(a1-2)Gal(b1-4)[Fuc(a1-3)]GlcNAc(b1-2)Man(a1-3)[Fuc(a1-2)Gal(b1-4)[Fuc(a1-3)]GlcNAc(b1-2)Man(a1-6)]Man(b1-4)GlcNAc(b1-4)[Fuc(a1-6)]GlcNAc
Outline: as §1

[8] = target: Fuc(a1-2)Gal6S(b1-4)Glc
Outline: as §1

[9] = target: Fuc(a1-2)[Gal(a1-3)]Gal(b1-3)GlcNAc(b1-6)GalNAc
Outline: as §1

[10] = target: Fuc(a1-2)[Gal(a1-3)]Gal(b1-4)GlcNAc(b1-3)GalNAc
Outline: as §1

[11] = target: Fuc(a1-2)[Gal(a1-3)]Gal(b1-4)[Fuc(a1-3)]GlcNAc(b1-3)GalNAc
Outline: as §1

[12] = target: Fuc(a1-2)[GalNAc(a1-3)]Gal
Outline: as §1

[13] = target: Fuc(a1-2)[GalNAc(a1-3)]Gal(b1-3)GlcNAc
Outline: as §1

[14] = target: Fuc(a1-2)[GalNAc(a1-3)]Gal(b1-4)GlcNAc
Outline: as §1

[15] = target: Fuc(a1-2)[GalNAc(a1-4)]Gal(b1-4)GlcNAc
Outline: as §1

[16] = target: Gal(a1-3)[Gal(a1-4)]Gal(b1-4)GlcNAc
Outline: as §1

[17] = target: Gal(a1-4)Gal(b1-4)GlcNAc(b1-3)Gal(b1-4)Glc
Outline: as §1

[18] = target: Gal(b1-3)Gal(b1-4)GlcNAc
Outline: as §1

[19] = target: Gal(b1-3)GalNAc(b1-4)Gal(b1-4)Glc
Outline: as §1

[20] = target: Gal(b1-3)GlcNAc(b1-2)Man(a1-3)[GlcNAc(b1-4)][Gal(b1-3)GlcNAc(b1-2)Man(a1-6)]Man(b1-4)GlcNAc(b1-4)GlcNAc
Outline: as §1

[21] = target: Gal(b1-3)GlcNAc(b1-2)[Gal(b1-3)GlcNAc(b1-6)]Man(a1-6)[Gal(b1-3)GlcNAc(b1-2)Man(a1-3)]Man(b1-4)GlcNAc(b1-4)GlcNAc
Outline: as §1

[22] = target: Gal(b1-3)GlcNAc(b1-3)Gal(b1-4)GlcNAc(b1-2)Man(a1-3)[Gal(b1-3)GlcNAc(b1-3)Gal(b1-4)GlcNAc(b1-2)Man(a1-6)]Man(b1-4)GlcNAc(b1-4)GlcNAc
Outline: as §1

[23] = target: Gal(b1-3)[Fuc(a1-4)]GlcNAc(b1-2)Man
Outline: as §1

[24] = target: Gal(b1-3)[Fuc(a1-4)]GlcNAc(b1-2)Man(a1-3)[Gal(b1-3)[Fuc(a1-4)]GlcNAc(b1-2)Man(a1-6)]Man(b1-4)GlcNAc(b1-4)[Fuc(a1-6)]GlcNAc
Outline: as §1

[25] = target: Gal(b1-4)GalNAc(b1-3)[Fuc(a1-2)]Gal(b1-4)GlcNAc
Outline: as §1

[26] = target: Gal(b1-4)GlcNAc(b1-2)Man(a1-3)[Man(a1-6)]Man(b1-4)GlcNAc(b1-4)GlcNAc
Outline: as §1

[27] = target: Gal(b1-4)GlcNAc(b1-2)[Gal(b1-4)GlcNAc(b1-6)]Man(a1-6)[GlcNAc(b1-4)][Gal(b1-4)GlcNAc(b1-2)Man(a1-3)]Man(b1-4)GlcNAc(b1-4)GlcNAc
Outline: as §1

[28] = target: Gal(b1-4)GlcNAc(b1-3)Gal(b1-3)GalNAc
Outline: as §1

[29] = target: Gal(b1-4)GlcNAc(b1-3)Gal(b1-4)GlcNAc(b1-2)Man(a1-3)[Gal(b1-4)GlcNAc(b1-3)Gal(b1-4)GlcNAc(b1-2)Man(a1-6)]Man(b1-4)GlcNAc(b1-4)GlcNAc
Outline: as §1

[30] = target: Gal(b1-4)GlcNAc(b1-3)Gal(b1-4)GlcNAc(b1-3)Gal(b1-4)GlcNAc(b1-3)Gal(b1-4)GlcNAc(b1-3)Gal(b1-4)GlcNAc(b1-2)[Gal(b1-4)GlcNAc(b1-3)Gal(b1-4)GlcNAc(b1-3)Gal(b1-4)GlcNAc(b1-3)Gal(b1-4)GlcNAc(b1-3)Gal(b1-4)GlcNAc(b1-6)]Man(a1-6)[Gal(b1-4)GlcNAc(b1-3)Gal(b1-4)GlcNAc(b1-3)Gal(b1-4)GlcNAc(b1-3)Gal(b1-4)GlcNAc(b1-3)Gal(b1-4)GlcNAc(b1-2)Man(a1-3)]Man(b1-4)GlcNAc(b1-4)[Fuc(a1-6)]GlcNAc
Outline: as §1

[31] = target: Gal(b1-4)GlcNAc(b1-3)[Gal(b1-4)GlcNAc(b1-6)]Gal(b1-4)GlcNAc
Outline: as §1

[32] = target: Gal3S(b1-4)Glc
Outline: as §1

[33] = target: Gal6S(b1-3)GlcNAc
Outline: as §1

[34] = target: GalNAc(a1-3)GalNAc(b1-3)Gal(a1-4)Gal(b1-4)Glc
Outline: as §1

[35] = target: GalNAc(b1-3)GalNAc
Outline: as §1

[36] = target: GalNAc(b1-4)GlcNAc(b1-2)Man(a1-3)[GalNAc(b1-4)GlcNAc(b1-2)Man(a1-6)]Man(b1-4)GlcNAc(b1-4)GlcNAc
Outline: as §1

[37] = target: Glc(a1-6)Glc(a1-6)Glc
Outline: as §1

[38] = target: Glc(b1-6)Glc
Outline: as §1

[39] = target: GlcNAc(a1-4)Gal(b1-4)GlcNAc(b1-3)Gal(b1-4)[Fuc(a1-3)]GlcNAc(b1-3)Gal(b1-4)[Fuc(a1-3)]GlcNAc
Outline: as §1

[40] = target: GlcNAc(b1-3)Gal(b1-4)GlcNAc(b1-2)Man(a1-3)[GlcNAc(b1-3)Gal(b1-4)GlcNAc(b1-2)Man(a1-6)]Man(b1-4)GlcNAc(b1-4)[Fuc(a1-6)]GlcNAc
Outline: as §1

[41] = target: GlcNAc(b1-3)Gal(b1-4)GlcNAc(b1-3)Gal(b1-4)GlcNAc(b1-2)[GlcNAc(b1-3)Gal(b1-4)GlcNAc(b1-3)Gal(b1-4)GlcNAc(b1-6)]Man(a1-6)[GlcNAc(b1-3)Gal(b1-4)GlcNAc(b1-3)Gal(b1-4)GlcNAc(b1-2)Man(a1-3)]Man(b1-4)GlcNAc(b1-4)[Fuc(a1-6)]GlcNAc
Outline: as §1

[42] = target: Man(a1-2)Man(a1-3)Man
Outline: as §1

[43] = target: Man(a1-3)[Man(a1-6)]Man(a1-6)[Man(a1-2)Man(a1-3)]Man(b1-4)GlcNAc(b1-4)GlcNAc
Outline: as §1

[44] = target: Man(b1-4)GlcNAc
Outline: as §1

[45] = target: Neu5Ac(a2-3)Gal(b1-3)GalNAc6S
Outline: as §1

[46] = target: Neu5Ac(a2-3)Gal(b1-4)GlcNAc(b1-2)Man(a1-3)[Neu5Ac(a2-3)Gal(b1-4)GlcNAc(b1-2)Man(a1-6)]Man(b1-4)GlcNAc(b1-4)GlcNAc
Outline: as §1

[47] = target: Neu5Ac(a2-6)Gal(b1-4)GlcNAc(b1-3)Gal(b1-4)GlcNAc(b1-3)Gal(b1-4)GlcNAc(b1-2)Man(a1-3)[Neu5Ac(a2-6)Gal(b1-4)GlcNAc(b1-3)Gal(b1-4)GlcNAc(b1-3)Gal(b1-4)GlcNAc(b1-2)Man(a1-6)]GalNAc
Outline: as §1

[48] = target: Neu5Ac(a2-6)Gal(b1-4)GlcNAc(b1-3)Gal(b1-4)GlcNAc(b1-6)[Gal(b1-3)]GalNAc
Outline: as §1

[49] = target: Neu5Ac(a2-8)Neu5Ac(a2-3)Gal(b1-4)GlcNAc
Outline: as §1

[50] = target: Neu5Ac(a2-8)Neu5Gc(a2-3)Gal(b1-4)GlcNAc
Outline: as §1

B1: PX14343I-pdi-501-30-501 (Parabacteroides distasonis) (protein)
chain: SDQYSTETFWKTKEHASAGIMGCYNALKLWRSLHTMEFDMLTANAMPYNEANGTQAIGKGEHLSTTALIGSLWKNCYVGIGRTNTFIANVGGVDMDESEKAKMVGEAKFLRAFYYLSLVDKFGGVPLIIDAPNADEQAELPRNSKEEVVNQIVKDLEEAAAVLPDTYASSDLGRATKGAALALKARTLLYNSRWAEAAQAAKQVMESGVYQLFNDYRHFFSEDNKYNCEVIFDIEAKLPEYPTDYDQNIWRLNRPAPLKELVDTYLCVDGKTIEESPLYDPTRPYENRDPRLLKSIVCIGYPYLGKTITKEDVATTGFGVKKYTSYEDDVTIPLVERSAFNFILIRYAEVLLTYAEAQNEASGPDQSVYDAINQLRRRPDINMPEVPKGLTKDQMREVIRRERRIELTFEGLYYSDILRWKTAEKENNGMMHNYEGIEVVKRSFNPKRDYLWPIPYNQTVLNPNLEQNPNWD
glycan array binding signal (z-score) [1]: -0.249
glycan array binding signal (z-score) [2]: 1.95
glycan array binding signal (z-score) [3]: -0.005
glycan array binding signal (z-score) [4]: -1.15
glycan array binding signal (z-score) [5]: 1.69
glycan array binding signal (z-score) [6]: -1.54
glycan array binding signal (z-score) [7]: 2.6
glycan array binding signal (z-score) [8]: 0.082
glycan array binding signal (z-score) [9]: -0.008
glycan array binding signal (z-score) [10]: 0.362
glycan array binding signal (z-score) [11]: -0.205
glycan array binding signal (z-score) [12]: -0.237
glycan array binding signal (z-score) [13]: 0.35
glycan array binding signal (z-score) [14]: -0.707
glycan array binding signal (z-score) [15]: -0.33
glycan array binding signal (z-score) [16]: 2.67
glycan array binding signal (z-score) [17]: -0.408
glycan array binding signal (z-score) [18]: -0.375
glycan array binding signal (z-score) [19]: -0.713
glycan array binding signal (z-score) [20]: 0.623
glycan array binding signal (z-score) [21]: 1.55
glycan array binding signal (z-score) [22]: 0.741
glycan array binding signal (z-score) [23]: 0.532
glycan array binding signal (z-score) [24]: 1.6
glycan array binding signal (z-score) [25]: -0.377
glycan array binding signal (z-score) [26]: -0.562
glycan array binding signal (z-score) [27]: -0.439
glycan array binding signal (z-score) [28]: -0.11
glycan array binding signal (z-score) [29]: 1.61
glycan array binding signal (z-score) [30]: 1.86
glycan array binding signal (z-score) [31]: -0.2
glycan array binding signal (z-score) [32]: 0.301
glycan array binding signal (z-score) [33]: 0.19
glycan array binding signal (z-score) [34]: 0.12
glycan array binding signal (z-score) [35]: 1.96
glycan array binding signal (z-score) [36]: -0.398
glycan array binding signal (z-score) [37]: 0.049
glycan array binding signal (z-score) [38]: -0.768
glycan array binding signal (z-score) [39]: 1.69
glycan array binding signal (z-score) [40]: 4.66
glycan array binding signal (z-score) [41]: 1.77
glycan array binding signal (z-score) [42]: 0.611
glycan array binding signal (z-score) [43]: 0.28
glycan array binding signal (z-score) [44]: -0.706
glycan array binding signal (z-score) [45]: -0.135
glycan array binding signal (z-score) [46]: -0.301
glycan array binding signal (z-score) [47]: 2.21
glycan array binding signal (z-score) [48]: 0.989
glycan array binding signal (z-score) [49]: -0.464
glycan array binding signal (z-score) [50]: 18.3
